A selection: hits, their analogues and other compounds. The true share with any hit is near 3.5%.
MITF primary: human MITF inhibition, primary screen; O75030; AlphaScreen MITF homodimerization, bead proximity signal; inhibition, % at 2.6 µM; hit rate 0.91% among 650,000; in the data active means inhibition above about 50%;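 further: 0% = vehicle wells with protein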
Target sequence (O75030 whole entry, looked up): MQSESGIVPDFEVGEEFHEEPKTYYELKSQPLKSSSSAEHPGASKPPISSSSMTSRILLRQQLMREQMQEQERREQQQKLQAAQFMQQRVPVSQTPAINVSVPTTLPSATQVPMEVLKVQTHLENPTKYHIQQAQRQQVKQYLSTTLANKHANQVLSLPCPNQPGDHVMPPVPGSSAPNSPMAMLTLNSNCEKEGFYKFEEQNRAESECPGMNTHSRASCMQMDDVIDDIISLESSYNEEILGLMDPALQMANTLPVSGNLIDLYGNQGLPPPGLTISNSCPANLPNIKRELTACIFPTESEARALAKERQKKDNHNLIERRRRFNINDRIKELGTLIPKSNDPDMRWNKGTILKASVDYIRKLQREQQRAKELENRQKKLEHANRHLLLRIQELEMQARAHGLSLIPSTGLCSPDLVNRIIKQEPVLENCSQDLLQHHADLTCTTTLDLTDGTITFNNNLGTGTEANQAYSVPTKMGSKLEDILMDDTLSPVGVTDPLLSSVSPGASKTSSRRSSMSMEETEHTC
TEAD-YAP block: TEAD-YAP interaction inhibition | HEK-TIYL cells, TEAD-Gal4/YAP UAS-luciferase luminescence | inhibition, % at 9.12 µM | hit rate 1.4% among 640,000; in the data active means inhibition above about 32%;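 further: 0% = median of test compound wells and 100% = reference inhibitor wells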
FBW7 act: human FBW7 E3 ligase activation, primary screen. normalized activity (activation), % at 26.1 µM. hit rate 0.13% among 650,000. AlphaScreen FBW7–phospho-cyclin E peptide binding, activator screen. Q969H0. AID 1259310; in the data active means normalized activity above about 1.9%;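 further: purified mutant Fbw7 with reduced substrate affinity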
GPR151 ag: activators of human GPR151; PathHunter beta-arrestin GPR151 cells, luminescence; activation, % at 11.2 µM; hit rate 1% among 650,000; AID 1508602; in the data active means activation above about 4.9%;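 further: 0% = median of compound wells and 100% = cells with positive control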
GPR151 confirm: human GPR151 activation, confirmation screen. 6,700 tested, under 10 active. GPR151 PathHunter beta-arrestin cells, luminescence, 90 min; % of EA-reagent control over plate median. activation, % at 11.2 µM. shares compounds with GPR151 ag. AID 1508609;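 active means mean percent activation across replicates above the confirmation screen cutoff of 4.91%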
GPR119 ag: activates human GPR119 in a GPR151 counter-screen; hit rate 0.3% among 6,700; activation, % at 11.2 µM; GPR119 PathHunter beta-arrestin cells, luminescence, 90 min; 0 = compound-well median, 100 = enzyme-acceptor control; shares compounds with GPR151 ag; AID 1508611;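 active means mean percent activation in the counterscreen above 29.09%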;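 further: counterscreen on off-target GPR119 to flag nonselective hits from the GPR151 activator screen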
The depositor's hits bear a star; nt = no result shown.

SMILES	MITF primary	TEAD-YAP block	FBW7 act	GPR151 ag	GPR151 confirm	GPR119 ag
O=C(Nc1ccc(Br)cn1)c1ccc(N2CCCCC2)c([N+](=O)[O-])c1	-4	-59	0	6.5*	2	9
CCN(c1ccc(C)c(C)c1)S(=O)(=O)c1ccc2c(c1)n(C)c(=O)c(=O)n2C	16	2	0	0	nt	nt
O=C(CCCN(Cc1cccs1)S(=O)(=O)c1ccc(Br)cc1)NO	-5	0	0	2	nt	nt
O=C(NCc1ccncc1)c1ccc(OC2CCN(C3CCSC3)CC2)cc1 (configuration not stated)	-2	0	0	9.7*	0	3
CC(C)CC(=O)NC(c1ccc2c(c1)OCO2)c1c(O)ccc2ccccc12 (configuration not stated)	5	1	0	5.2*	0	3
CCCCNC(=O)Cc1ccc(Cl)cc1	-2	0	0	0	nt	nt
CCC(=O)Nc1cnc(NC(=O)c2ccc(Cl)cc2)cc1C	8	-13	0	0	nt	nt
CCOC(=O)N1CCN(c2c(NCCN3CCCCCC3)c(=O)c2=O)CC1	-2	-9	0	2	nt	nt
COc1ccc(-c2[nH]nc3c2C(c2cccc(Cl)c2Cl)C(C#N)=C(N)O3)cc1OC (configuration not stated)	2	5	0	0	nt	nt
CC1(C)NC(=O)N(CC(=O)Nc2ccc(Br)cc2)C1=O	19	11	0	0	nt	nt
CCN(CC)C(=O)C1CCCN(c2cc(C(=O)NCc3nc4ccccc4[nH]3)ccn2)C1 (configuration not stated)	2	2	0	6.6*	0	-2
c1ccc(COc2ccccc2OCCCCNCCN2CCOCC2)cc1	-10	-10	0	0	nt	nt
O=c1/c(=C\c2ccccc2)sc2nc3ccccc3n12	-4	-18	0	1	nt	nt
O=C(CCCC(=O)N(CC(=O)NC1CCCCC1)Cc1ccccc1)Nc1ccccn1	13	6	0	0	nt	nt
CCOc1ccc(N(C(C)C(=O)Nc2ccccc2Cl)S(C)(=O)=O)cc1 (configuration not stated)	-12	0	0	1	nt	nt
COc1ccc(Nc2cc(-c3cncc(-c4cccs4)c3)nc(C)n2)cc1	5	2	0	6.0*	-1	-11
CCN1CCN(C(=O)C(CC(C)C)N2Cc3ccccc3C2=O)CC1 (configuration not stated)	1	-5	0	5.5*	0	-2
CC(=O)Nc1ccc(Nc2nc(Nc3ccncc3)nc3c2ncn3-c2ccsc2)cc1	11	25	0	2	nt	nt
O=C1c2cc3ccccc3cc2C(=O)N1Cc1ccco1	17	9	0	5.8*	0	-8
CCOc1ccc2nc(NN)sc2c1	10	0	0	-3	nt	nt
COc1cc(Br)cc(/C=N/NC(=O)CNc2ccccc2C)c1O	14	25	-1	5.9*	1	-1
O=C(CCc1nnc(-c2ccsc2)o1)N1CCc2sccc2C1	13	-10	0	5.4*	0	-5
C=CCSc1nc2c(c(=O)[nH]1)C(c1ccc(C)o1)C1=C(CCCC1=O)N2 (configuration not stated)	13	2	0	6.3*	0	-6
O=C(Cc1ccc(F)cc1)NCCc1nnc2n1CCN(Cc1cc3ccccc3o1)CC2	-2	5	0	5.1*	0	2
Cc1nc2c(-c3ccccc3)c(C)nn2c(C)c1CCC(=O)NCCN1CCOCC1	-4	1	0	7.6*	-1	-7
SMILES	MITF primary	TEAD-YAP block	FBW7 act	GPR151 ag	GPR151 confirm	GPR119 ag
CCOc1ccc(CN2CCN(Cc3ccc(OC)c(OC)c3)CC2)cc1	47	25	0	2	nt	nt
Cc1nc(C)n(-c2ccc(Nc3nccc(-c4cncc(N5CCOCC5)c4)n3)cc2)n1	16	31	0	2	nt	nt
COc1ccc(-c2noc(CCC(=O)Nc3ccc(C)c(C)c3)n2)cc1	8	-2	0	5.2*	2	7
N#CC1=C(SCc2ccccc2Cl)NC(=O)CC1c1ccccc1F (configuration not stated)	5	-4	0	0	nt	nt
CC1CCN(c2ccc(C(=O)N3CCOCC3)cc2[N+](=O)[O-])CC1	-5	-14	0	5.2*	-1	-18
Cc1ncc(CN2CCC3(CC2)NC(=O)c2ccccc2O3)n1C	23	5	0	4.9*	0	-4
Cc1c(C(=O)NCC2COc3ccccc3O2)sc2ncn(C)c(=O)c12 (configuration not stated)	3	-72	0	0	nt	nt
N[C@H](Cc1ccc(Br)cc1)C(=O)N1CCC(c2nc(-c3ccncc3)no2)C1 (some centres not stated)	14	-3	0	4	nt	nt
CC(=O)C1=C(C)N(Cc2ccccc2)C(=O)N[C@H]1c1cccc(F)c1	27	nt	0	6.9*	0	8
CC1(C(=O)NNC(=S)Nc2ccc(S(N)(=O)=O)cc2)CC1(Cl)Cl (configuration not stated)	-4	-3	0	0	nt	nt
CCC(C)C1N=C2c3ccccc3N=C(SCc3cccc(F)c3)N2C1=O (configuration not stated)	11	-19	0	5.2*	1	8
O=C(O)c1ccc(COc2cccc(Cl)c2)o1	8	6	0	-5	nt	nt
Brc1ccc(Nc2cccnc2)nc1	-2	0	0	11*	1	4
COc1cccc(OC)c1CN1CCC(NCCc2ccccc2)CC1	-10	8	0	-2	nt	nt
CCOC(=O)C1=C(C)NC2=C(C(=O)C(C(=O)OCC)C(c3ccccc3OC)C2)C1c1ccc(OCc2ccccc2)c(OC)c1 (configuration not stated)	5	0	0	8.7*	0	-4
NC(=O)c1ccc2nc(N3CCOCC3)sc2c1	-5	-17	0	-4	nt	nt
N[C@H](Cc1ccc(I)cc1)C(=O)O	5	-4	0	-1	nt	nt
CCC(Nc1c([N+](=O)[O-])cc(C(F)(F)F)cc1[N+](=O)[O-])C(=O)O (configuration not stated)	-4	4	0	6.0*	0	7
NC(=O)c1cc2c(ccc3ccccc32)oc1=Nc1ccccc1	3	-8	0	5.2*	-1	-8
COc1cc(NC(=O)CSc2nnnn2C)cc(OC)c1	-3	6	0	5.1*	0	-3
O=c1cc(-c2ccc3c(c2)OCCO3)oc2ccc([N+](=O)[O-])cc12	10	-9	0	-1	nt	nt
COc1cc(Nc2nc(N3CCCC3CO)nc3c2ncn3-c2ccsc2)cc(OC)c1OC (configuration not stated)	20	18	0	-1	nt	nt
C#CCOCC1CCCN(C(=O)Cn2cccn2)C1 (configuration not stated)	7	20	1	-1	nt	nt

Bioassay records deposited in PubChem BioAssay by The Scripps Research Institute Molecular Screening Center.
